# Measured values: PubChem BioAssay (NCI)
# The panel holds about 83,000 compounds, 20% with a hit somewhere; the sample as a whole holds those more often.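 Testing used 96-well plates and a 48-hour single-concentration exposure. Example: -40 means 40% of the starting cells died.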 Unmarked numbers belong to inactive results. The source made the active and inactive calls. The calls were made as follows: active = growth percent below 10; inactive = the rest.
# System: MDA-MB-468 breast
# Assay: NCI-60 one-dose screen, 48 h (100 = growth as untreated, 0 = no growth, -100 = all killed)
# Details: 10 µM unless noted
row,Structure (SMILES),growth
1,Brc1ccccc1/C=N/Nc1nc(N/N=C/c2ccccc2Br)nc(N2CCOCC2)n1,90.3%
2,COc1ccc(CN2C(=O)/C(=C\C(=O)c3ccc(OCCN4CCCC4)cc3)c3ccccc32)cc1,49.3%
3,NC[C@@](O)(c1ccc(Cl)cc1)c1ccc(-c2cn[nH]c2)cc1,-40.9% (active)
4,COc1cc(CNC(=O)/C=C/c2ccccc2)ccc1OCC(=O)NO,92.5%
5,CC(C)(C)c1cc(C(C)(C)C)cc(S(=O)(=O)Nc2cc3ccccc3cc2C(=O)NCCN)c1,-69.6% (active)
6,O=C1c2ccccc2C(=O)c2c([N+](=O)[O-])ccc(Cl)c21,-5.53% (active)
7,CCOc1cc2ncc(C#N)c(Nc3ccc(OCc4cccc(F)c4)c(Cl)c3)c2cc1NC(=O)CC1CCSS1 (stereo not given),-5.09% (active)
8,COC(=O)[C@@H](NC(=O)NC(=O)NC(=O)CI)C(C)C,71.6%
9,BrCCCOc1ccc(Oc2ccc(OCCCBr)cc2)cc1,97.5%
10,Cc1ccc(C(=O)O)o1,112%
11,COC(=O)C1=C(C)NC(C)=C(C(=O)OC)C(N2C(=O)CCC2=O)C1 (stereo not given),63.4%
12,COc1ccc(/C=C/C(=O)c2c(C)nc3ccccc3c2/C=C/c2ccccc2)cc1O,40.1%
13,COc1ccc2cnc(N)c(C#Cc3cc(C(=O)Nc4ccc(CN5CCN(C)CC5)c(C(F)(F)F)c4)cnc3C)c2c1,91.2%
14,CCCCCCCCCCCCOB(OCCCCCCCCCCCC)OCCCCCCCCCCCC,99.2%
15,Nc1ncc(-c2ccc(NS(=O)(=O)c3ccc(Cl)c(Cl)c3)cc2)[nH]1,90.1%
